Source: PubChem BioAssay (National Center for Advancing Translational Sciences (NCATS))
D2 antagonist = HTS Assay for Allosteric Antagonists of the Human D2 Dopamine Receptor: Primary Screen for Antagonists; D(2) dopamine receptor (Homo sapiens), P14416; HEK293 TREx D2 cells, calcium flux, dopamine EC80; inhibition, % at 10 µM; 2% of 340,000 active; AID 485344, 2010; in the data active means inhibition above about 30%; inactive means below that, where a call was filed; further: 0% is about no effect
Target sequence (P14416 whole entry, looked up): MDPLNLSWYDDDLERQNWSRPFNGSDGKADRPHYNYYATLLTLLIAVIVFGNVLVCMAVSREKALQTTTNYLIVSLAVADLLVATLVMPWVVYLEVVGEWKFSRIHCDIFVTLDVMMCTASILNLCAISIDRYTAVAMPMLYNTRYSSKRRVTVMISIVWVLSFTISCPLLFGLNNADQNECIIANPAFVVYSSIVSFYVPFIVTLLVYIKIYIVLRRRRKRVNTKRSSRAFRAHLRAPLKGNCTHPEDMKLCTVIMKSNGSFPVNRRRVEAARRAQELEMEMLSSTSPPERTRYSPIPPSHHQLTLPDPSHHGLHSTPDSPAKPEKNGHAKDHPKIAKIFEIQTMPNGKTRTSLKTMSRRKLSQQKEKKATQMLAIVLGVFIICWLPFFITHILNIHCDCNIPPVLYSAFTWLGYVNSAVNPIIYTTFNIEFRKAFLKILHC
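Compounds are added to dye-loaded, induced HEK293 T-REx cells coupled to calcium release via D2; after a 3 min kinetic read an EC80 dopamine stimulus is given and fluorescence is recorded for 3 more min.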
D2 ag-1 = Beta-Arrestin HTS for Positive Allosteric Modulators of the Human D2 Dopamine Receptor: Agonists | DiscoveRx PathHunter D2 beta-arrestin, luminescence, 90 min; 100% = 57 uM dopamine signal | activation, % (test concentration not listed) | 0.084% of 360,000 active | AID 624465, 2012; in the data active means activation above about 40%
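DiscoveRx PathHunter D2 beta-arrestin cells (2,100/well) attached overnight, then compound-stimulated 90 min at 37 C in HBSS/10 mM HEPES/0.1% Tween-20 buffer; beta-galactosidase complementation read by luminescence after 1 h at ambient temperature. Dopamine 57 uM final (EC100) as control.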
D2 PAM-1 = HTS Assay for Positive Allosteric Modulators of the Human D2 Dopamine Receptor: Primary Screen for Potentiators. D(2) dopamine receptor (Homo sapiens), P14416. HEK293 T-REx D2, calcium flux, EC20 dopamine potentiation. potentiation, % at 10 µM. 0.34% of 340,000 active;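 active means potentiation over 3 SD above the plate norm, cut at about 30% in these data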; further: 0% is about no effect
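Potentiation of an EC20 dopamine calcium response is measured in a force-coupled, tetracycline-inducible Hek293 Trex D2 line. Compound-only kinetic reads over 180 s flag agonists before dopamine addition.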
D2 ag-2 = HTS Assay for Allosteric Agonists of the Human D2 Dopamine Receptor: Primary Screen for Agonists; HEK293 T-REx D2 cells, calcium flux agonist mode; D(2) dopamine receptor (Homo sapiens), P14416; activation, % at 2 µM; 0.53% of 340,000 active;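 active means activation over 3 SD above normal in the single-dose calcium agonist read, cut at about 30% in these data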; further: 0% is about no effect
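Tetracycline-induced HEK293 Trex cells with D2 receptor force-coupled to calcium signaling, plated overnight at 30 C and loaded with no-wash calcium dye. Calcium flux read kinetically for 180 s after compound addition; responses flag agonists.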
D2 PAM-2 = Beta-Arrestin HTS for Positive Allosteric Modulators of the Human D2 Dopamine Receptor: Potentiators | DiscoveRx D2 beta-arrestin cells, luminescence, 90 min; 100% = 57 uM dopamine signal | potentiation, % (no concentration beside the values) | 0.23% of 360,000 active | AID 624464, 2012; in the data active means potentiation above about 50%
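D2 cells co-treated with compound plus 50 nM dopamine (EC20) for 90 min at 37 deg C to detect potentiation. Beta-arrestin recruitment was read as enzyme-fragment luminescence after 1 h at ambient temperature. Full response was set by 57 uM dopamine.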
* hit, by the source's call; . = no result given. Compounds with a hit are over-represented: about 2.4% of the library has one in this group of screens.

SMILES	D2 antagonist	D2 ag-1	D2 PAM-1	D2 ag-2	D2 PAM-2
CCOC(=O)N1CCN(CCC(=O)Nc2ccc(OC)cc2)CC1	-17.9	-2.7	-0.6	0.9	-6.7
COc1ccc(C(=O)NNC(=O)CSc2nnc(-c3cccnc3)o2)cc1	3.3	0.5	42.4*	-0.2	1.6
COc1ccc(C(=O)OCC(=O)N2CCN(C(=O)c3ccco3)CC2)c(OC)c1OC	.	0.3	.	.	-6.8
CN(C)Cc1c(O)ccc2cc(-c3nc4ccccc4n3C)c(=O)oc12	13.9	2.9	3.7	20.2	-2.3
Cc1nnc(SCc2cnc(-c3ccc(C(C)C)cc3)s2)n1C	66.5*	-3.2	1.4	-1.9	2.5
CCOC(=O)CN1CC23C=CC(O2)C(C(=O)NC2CCCCC2)C3C1=O (stereo not drawn)	-7.5	-3.6	3.6	0.2	2.3
Cc1cc(OCCN2CCCCC2)nc2ccccc12	30.6*	-5.5	-20.1	-0.1	-38.6
Cc1ccccc1OCC(O)Cn1c(=N)n(CCN2CCOCC2)c2ccccc21 (stereo not drawn)	-14.0	-2.5	40.1*	-2.0	-12.2
CC1CCN(CCCNC(=O)COc2cc(=O)n(C)c3ccccc23)CC1	34.1*	-1.2	-16.6	0.8	-9.8
CCCCn1c(N)c(N(CCOC)C(=O)COc2ccc(C(C)=O)cc2)c(=O)[nH]c1=O	2.0	-2.3	5.2	0.2	-8.5
COc1cc(/C=C/C(=O)OCC(=O)NC(=O)NC(C)C)ccc1OCC#N	46.3*	-3.5	3.2	-0.5	-7.4
Cc1cc2oc(=O)cc(CN3CCN(S(=O)(=O)/C=C/c4ccccc4)CC3)c2cc1C	-3.8	-0.1	-17.0	35.7*	-9.0
CCN(CC)S(=O)(=O)c1ccc(NC(=O)NCc2noc3ccc(C)cc23)cc1	.	.	1.7	0.6	.
CCCN(CC(=O)Nc1ccccc1C)C(=O)c1ccc(S(=O)(=O)N2CCCCC2)cc1	4.7	-1.7	-8.2	-1.3	-30.4
OCCN1CCN(CCCN2c3ccccc3Sc3ccc(C(F)(F)F)cc32)CC1	59.7*	.	.	.	.
Cc1cc2c([nH]c3ccccc32)c2c1OC(C)(C)C=C2	42.6*	14.7	13.7	0.1	-13.9
CCOc1ccccc1N1CCN(Cc2ccc(OC)c(OC)c2)CC1	94.4*	-1.4	-27.1	-2.3	0.5
COc1ccc(C(CNC(=O)c2cccc(N(C)C)c2)N2CCCC2)cc1 (stereo not drawn)	46.6*	-3.0	-25.4	0.1	-19.4
O=C(Cn1c(=O)c2ccccc2n(CC(=O)Nc2ccc(Cl)cc2)c1=O)NCCc1ccccc1	.	.	3.8	1.6	.
CCCN(C(=O)c1c(C)oc2ncn(CC(C)C)c(=O)c12)c1ccccc1C	.	.	5.3	0.0	.
COc1ccc(C2=NOC(C(=O)NCc3ccc(F)cc3)C2)cc1OC (stereo not drawn)	8.5	1.0	37.0*	-0.1	-7.7
CN(c1ccccc1C(=O)Nc1cccc(Cl)c1Cl)S(C)(=O)=O	53.3*	-2.1	-8.1	0.5	-10.8
CCOC(=O)c1sc(NC(=S)NC(=O)c2ccco2)nc1C	-10.8	-6.3	23.3	-1.0	4.6
CCOC(=O)C1CCCN(Cc2ccc(-c3ccccc3)cc2)C1 (stereo not drawn)	57.9*	-2.8	-16.0	1.7	-79.6
COc1cc2ccccc2nn1	-5.0	-2.2	12.0	0.7	-6.3
Cc1cccc(CCNC(=O)c2nc(-c3ccc(Cl)cc3)n3c2CCCCC3)c1	.	.	0.2	1.0	.
Cc1ccc(-c2nnc(Nc3ccc(OCC(N)=O)cc3)c3ccccc23)cc1S(=O)(=O)N(C)C	.	.	6.7	-1.7	.
C=CCn1c(C)cc(C(=O)CSc2nnc(-c3cccc(S(=O)(=O)N(CC)CC)c3)o2)c1C	-19.8	-2.5	39.4*	-0.1	-11.8
COc1ccc2oc(C(=O)OCC(=O)Nc3cccc(S(=O)(=O)N4CCOCC4)c3)c(C)c2c1	-3.6	2.6	1.9	0.9	-0.7
CCCCNC(=O)c1ccc2c(c1)S(=O)(=O)c1ccccc1C2=O	6.8	4.6	-7.8	-1.0	10.9
